# Source: PubChem BioAssay (NCATS)
# Results filed as inconclusive are left out. Entries that show only a call come without a potency. The source made the active and inactive calls. Unless noted, calls follow the shape of the dose curve; as a rule, active = well fitted curve in the direction sought with a large enough effect; inconclusive = small, poorly fitted or top-dose-only effect, or another doubt; inactive = no such curve, though single readings can be large; an effect the other way counts as inactive or inconclusive.
# Tests used:
# [1] = molecular target: Calcium and integrin-binding protein 1 (Homo sapiens) (UniProt Q99828); assay: Primary qHTS for Identification of Calcium Integrin Binding Protein 1 (CIB1) Competitor (AID 1508620); also: potency is read from the fitted curve at half-maximal effect
# Method in brief: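 CIB1-GST (1 uM final) and compound incubated 15 min at room temperature before adding FITC-alphaIIb peptide tracer (100 nM final). Competition for binding read by fluorescence polarization (ex 480, em 540) after another 15 min at room temperature.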
# [2] = Primary qHTS for small molecule stabilizers of the endoplasmic reticulum resident proteome: Secreted ER Calcium Modulated Protein (SERCaMP) assay (AID 1508630)
# Method in brief: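 GLuc-SERCaMP-expressing SH-SY5Y cells, pretreated 16 h with compound, are challenged with thapsigargin to empty ER calcium stores; after 4 h, coelenterazine is added directly to the medium and luminescence is imaged.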
# [3] = molecular target: Cytochrome P450 2D6 (Homo sapiens) (UniProt P10635); assay: Cytochrome P450 family 2 subfamily D member 6 (CYP2D6) small molecule antagonists: luciferase biochemical (cell-free) qHTS assay (AID 1645840; active = well fitted curve in the direction sought with a large enough effect in the repeat runs; an effect the other way counts as inactive or inconclusive; also: nearly all actives have a fitted effect of over 55% in size; also: potency is read from the fitted curve at half-maximal effect)
# Method in brief: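 P450-Glo luminescent screen: recombinant CYP2D6 enzyme–proluciferin substrate mix preincubated with compound 10 min at room temperature, then NADPH regeneration added for 1 h at room temperature. Detection reagent added for 20 min; luciferin light read as relative luminescence units.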
# Chain of Calcium and integrin-binding protein 1 (Homo sapiens) (Q99828 whole entry, looked up): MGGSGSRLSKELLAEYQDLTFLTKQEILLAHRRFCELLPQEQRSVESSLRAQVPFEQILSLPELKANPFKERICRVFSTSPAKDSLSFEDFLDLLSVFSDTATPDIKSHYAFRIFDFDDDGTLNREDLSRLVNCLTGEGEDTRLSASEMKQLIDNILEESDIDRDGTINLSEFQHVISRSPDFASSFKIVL
# Chain of Cytochrome P450 2D6 (Homo sapiens) (P10635 whole entry, looked up): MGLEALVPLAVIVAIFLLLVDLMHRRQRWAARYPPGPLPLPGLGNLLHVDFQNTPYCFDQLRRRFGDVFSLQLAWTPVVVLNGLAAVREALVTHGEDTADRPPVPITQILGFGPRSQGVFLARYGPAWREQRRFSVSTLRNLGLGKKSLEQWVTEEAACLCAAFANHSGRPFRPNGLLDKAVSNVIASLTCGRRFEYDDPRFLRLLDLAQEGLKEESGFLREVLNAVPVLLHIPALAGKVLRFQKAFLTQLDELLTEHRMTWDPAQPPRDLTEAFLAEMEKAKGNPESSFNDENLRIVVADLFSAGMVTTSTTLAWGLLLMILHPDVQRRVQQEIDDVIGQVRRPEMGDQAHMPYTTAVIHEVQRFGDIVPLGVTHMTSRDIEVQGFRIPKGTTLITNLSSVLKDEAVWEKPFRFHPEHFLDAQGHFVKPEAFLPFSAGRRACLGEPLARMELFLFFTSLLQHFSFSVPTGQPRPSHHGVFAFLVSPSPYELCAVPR
Compound,Potency [1],outcome [2],Potency [3]
O=S(=O)(c1ccccc1)N(CC(F)(F)F)c1ccc(C(O)(C(F)(F)F)C(F)(F)F)cc1,inactive,inactive,
C=C1C(=O)O[C@@H]2[C@H]1CC(=O)[C@H](C)[C@@](O)(C(=O)/C=C/C)[C@H]2OC(=O)C(C)CC (stereo partly drawn),inactive,,
C/C1=C\[C@@H](C)C[C@@H](C)[C@@H](Cc2cnco2)OC(=O)/C(C)=C/[C@@H](C)C[C@@H](C)[C@@H](Cc2cnco2)OC1=O,inactive,,
Cc1ccc(N2CCN(CCC3NC(=O)c4ccccc43)CC2)cc1C (stereo not drawn),inactive,,inactive
CC1(C)CC[C@]2(C(=O)O[C@@H]3O[C@H](CO)[C@@H](O)[C@H](O)[C@H]3O)CC[C@]3(C)C(=CCC4[C@@]5(C)CC[C@H](O[C@@H]6O[C@H](C(=O)O)[C@H](O)[C@H](O)[C@H]6O)C(C)(C)C5CC[C@]43C)[C@@H]2C1 (stereo partly drawn),inactive,,
CCC(C)C1NC(=O)C(Cc2ccccc2)NC(=O)C(CCCCCC(=O)C(O)CO)NC(=O)C2CCCCN2C1=O (stereo not drawn),inactive,,
O=C(NC[C@H](O)CN1CCc2ccccc2C1)c1ccnc(NC2CCC2)c1,inactive,,
COc1cccc(NCCC2(c3ccccc3)CC(C)(C)OC(C)(C)C2)c1,inactive,,
CCCn1ncc(CN2CCCC(C(=O)c3cccc(OC(C)C)c3)C2)c1C (stereo not drawn),inactive,,0.338 µM (active)
Cc1cnc(-c2ccccc2C(C)C)nc1NCc1ccc(-n2ccnn2)cc1,inactive,,
O=C(Nc1nnc(-c2ccc3c(c2)OCCO3)o1)C1CCCCC1,inactive,,inactive
COC1CC(=O)C23C(=O)NC(Cc4c[nH]c5ccccc45)C2C(C)C2(C)OC2C3/C=C/CC(C)CC1O (stereo not drawn),inactive,,
CN1CCC(c2cn(C)c3ccc(OS(=O)(=O)c4c(F)cccc4F)cc23)CC1,inactive,,12 µM (active)
CC(=O)OC1CCC2(C)C(CCC3(C)C2CC=C2C4C(C)C(C)CCC4(C)CCC23C)C1(C)C(=O)O (stereo not drawn),inactive,,
COc1cc(C[C@H]2C(=O)OC[C@@H]2Cc2ccc(OC)c(OC)c2)ccc1O,inactive,inactive,
CC(C)(C[C@@](O)(Cc1cc2ccncc2[nH]1)C(F)(F)F)c1cc(F)ccc1O,inactive,,0.134 µM (active)
C[C@@H]1CN(CC(=O)N2CC(C)(C)c3ncc(Cc4ccc(F)cc4)cc32)[C@@H](CN2CCOC[C@H]2C)CN1,inactive,,
CCC(CC)(NC(=O)C(C)C)C(=O)N[C@@H](CCCN=C(N)N)C(=O)NC1(C(=O)NC(c2ccc(F)cc2)c2ccc(F)cc2)CCCC1,inactive,,
CCc1ccccc1OC[C@@H](O)CN[C@H]1CCCc2ccccc21,inactive,inactive,0.477 µM (active)
OC(c1ccc(-c2ccc(CN3CCN(Cc4ccncc4)CC3)cc2)c(F)c1)(C(F)(F)F)C(F)(F)F,inactive,,3.38 µM (active)
Clc1cccc(COc2cncc(N3CCNCC3)n2)c1,inactive,,8.49 µM (active)
COc1ccc(Cl)c(Nc2ncnc3cc(OCC4CCN(C)CC4)c(OC)cc23)c1,inactive,,inactive
CC(C)c1ccc(-c2cc(=O)c3ccccc3o2)cc1,inactive,,15.1 µM (active)
O=C(NCCN1CCN(c2cccc3ccc(O)cc23)CC1)c1ccc(F)cc1,inactive,,0.0425 µM (active)
CNCCCC1(c2ccccc2)OC(C)(C)c2ccccc21 (stereo not drawn),inactive,,6.74 µM (active)

Compound,Potency [1],outcome [2],Potency [3]
O=C1c2ccc(Nc3ccc(F)cc3F)cc2CCc2ccc(OCC(O)CO)cc21 (stereo not drawn),inactive,,26.8 µM (active)
Clc1ccc(Nc2nc3ccccc3c3nc(C4CCCCC4)[nH]c23)cc1Cl,inactive,,inactive
O=S(=O)(Cc1ccccc1)Nc1ccc(-c2ccc3c(cnn3-c3ccc(F)cc3)c2)c(C(F)(F)F)c1,inactive,,inactive
O=C(N[C@H](Cc1cscn1)C(=O)N[C@@H](CC1CCCCC1)[C@@H](O)[C@@H](O)C1CC1)c1nc2ccccc2[nH]1,inactive,,19 µM (active)
CC(C)(N)c1ncc(-c2ccc(OC(F)(F)F)cc2)[nH]1,inactive,,23.9 µM (active)
Cc1c(C(=O)Nc2ccc(N3CCC(N4CCOCC4)CC3)c(C#N)c2)cnn1-c1ccc(Cl)cc1,inactive,,12 µM (active)
COc1ccc(N2CCN(C(=O)c3cc4c(s3)-c3ccccc3S(=O)(=O)C4)CC2)cc1,inactive,,inactive
COc1ccc(NC(=O)c2ccc(C(=N)N(C)C)cc2)c(C(=O)Nc2ccc(Cl)cn2)c1,inactive,,inactive
COc1cc(CCc2cc(NC(=O)c3ccc(N4CC(C)NC(C)C4)cc3)n[nH]2)cc(OC)c1 (stereo not drawn),inactive,,12 µM (active)
CC1=C(c2ccc(NC(=O)c3c(F)cccc3F)cc2)CN(c2nccs2)CC1,inactive,,inactive
CC(C)(O)c1ccn2c(-c3ccc(F)c(-c4ccc(F)cc4C#N)c3)cnc2c1F,inactive,,19 µM (active)
CC1=C(C(=O)OC2CCCCC2)C(c2ccc([N+](=O)[O-])cc2)C2=C(CC(C)(C)CC2=O)N1 (stereo not drawn),17.8 µM (active),,21.3 µM (active)
CCC(C)CNCC(=O)N1CCc2sccc2C1COc1cccc(C)c1 (stereo not drawn),inactive,,0.0952 µM (active)
NCCOc1cc(C(=O)Nc2cc(OCCN)c3ccccc3n2)nc(C(=O)Nc2cc(OCCN)c3ccccc3n2)c1,inactive,,inactive
Cc1[nH]c(/C=C2\C(=O)Nc3cc(-c4ccccc4)ccc32)c(C)c1CCC(=O)O,inactive,,inactive
NS(=O)(=O)Nc1ncnc(OCCOc2ncc(Br)cn2)c1-c1ccc(Br)cc1,inactive,,inactive
Cc1cccc(-c2[nH]ncc2-c2ccnc3ccccc23)n1,inactive,,inactive
c1ccc(-c2ccc(CNc3nc(-c4ccccn4)nnc3-c3ccccc3)cc2)cc1,inactive,,2.68 µM (active)
N#CC(CCCN1CCC(O)(c2ccc(Cl)cc2)CC1)(c1ccccc1)c1ccccc1,inactive,,0.536 µM (active)
O=C(NCCCCN1CCN(c2cccc(Cl)c2Cl)CC1)c1cc2ccccc2s1,inactive,,0.301 µM (active)
CN1CCN(Cc2ccc(NC(=O)Cc3ccc(Oc4cc(NC(=O)C5CC5)ncn4)cc3)cc2C(F)(F)F)CC1,inactive,,15.1 µM (active)
CNC(=O)[C@@H](c1ccccc1)N1CCc2cc(OC)c(OC)cc2[C@@H]1CCc1ccc(C(F)(F)F)cc1,inactive,,4.77 µM (active)
CC(=O)c1ccc2c(c1)[C@H](NC(=O)c1ccc(F)c(Cl)c1)[C@H](O)C(C)(C)O2,inactive,,0.674 µM (active)
CN1CCN(c2ccc(OC(F)(F)F)c(Nc3ncc4c(n3)-c3c(c(C(N)=O)nn3CCO)CC4)c2)CC1,inactive,,inactive
COc1ccccc1N1CCN(CC(C(=O)NC(C)(C)C)c2ccccc2)CC1 (stereo not drawn),inactive,,1.69 µM (active)

Compound,Potency [1],outcome [2],Potency [3]
O=C(c1ccccn1)N(Cc1cccs1)C1(C(=O)NC2CCCCC2)CCCCC1,inactive,,inactive
CC(C)c1ccc(NC(=O)Cn2cnc3c2c(=O)n(C)c(=O)n3C)cc1,inactive,,inactive
CC#CC(=O)Nc1ccc2ncnc(Nc3cccc(Br)c3)c2c1,inactive,,inactive
CCOc1nc(NC(=O)Cc2cc(OC)ccc2OC)cc(N)c1C#N,inactive,,inactive
CCCc1cc2c(N3CCN(C4=NCC(C)(C)S4)CC3)ncnc2s1,inactive,,0.952 µM (active)
COc1cc2ncnc(Nc3cccc(I)c3)c2cc1OC,inactive,,12 µM (active)
Cc1noc(C)c1-c1cc(O)cc(C(O)c2ccccc2)c1 (stereo not drawn),inactive,,16.9 µM (active)
C[C@H](CN(C)C)Oc1nc(Nc2cc3cccc(Cl)c3cn2)cnc1C#N,inactive,,0.674 µM (active)
O=C(Nc1cccnc1)c1cc(-c2ccnc(F)c2)ccc1OCc1ccccc1,inactive,,inactive
Nc1cccc(CNC(=O)c2ccc(Oc3ccc(OCc4cccc(F)c4)cc3)nc2)c1,inactive,,inactive
Cc1ccc(F)cc1S(=O)(=O)N[C@@H]1CCN(Cc2ccc(OC(C)C)cc2)C1,inactive,,0.0169 µM (active)
CCn1c(=O)c(-c2ccc(-c3cncs3)cc2Cl)cc2cnc(Nc3ccc(N4CCN(C)CC4)cc3)nc21,inactive,,inactive
COc1cc2c(cc1OC(C)C)[C@H](c1ccc(Cl)cc1)N(c1ccc(N(C)CC3CCC(N4CCN(C)C(=O)C4)CC3)cc1)C(=O)C2 (stereo partly drawn),inactive,,21.3 µM (active)
CCCN1CCC=C(c2cc(-c3ccc(C)cc3)no2)C1,inactive,,2.68 µM (active)
CN(C)S(=O)(=O)c1ccc(NC(=S)N2CCC(C(O)(c3ccccc3)c3ccccc3)CC2)cc1,inactive,,inactive
CN(C)CCN(Cc1ccc(-c2ccc(CNCCc3ccccc3)cc2)cc1)C(=O)CCC1CCCC1,inactive,,0.601 µM (active)
CC(=O)N1CCN(CCOc2ccc(C3CCN(C4=Nn5c(nnc5C(F)(F)F)CC4)CC3)cc2)CC1,inactive,,inactive
CN(C)C(=O)COC(=O)c1cc(-c2ccc(C3CCNCC3)cc2)c2ccc(-c3ccc(C(F)(F)F)cc3)cc2c1,inactive,,10.7 µM (active)
Cc1nc2ccc(-n3ncc(C(=O)c4cc5ccccc5[nH]4)c3N)cc2[nH]1,inactive,,23.9 µM (active)
C=CCCN1CCC2(CC1)CN(C(=O)c1c(F)cccc1F)c1ccc(Cl)cc12,inactive,,0.019 µM (active)
CCOC(=O)c1cnn(-c2ccccc2)c1NC(=O)c1cc2nc(-c3ccco3)cc(C(F)(F)Cl)n2n1,inactive,,inactive
O=C(c1cc(Cc2n[nH]c(=O)c3ccccc23)ccc1F)N1CCCNCC1,inactive,,inactive
CCOC(=O)N1c2ccc(C(F)(F)F)cc2C(N(Cc2cc(C(F)(F)F)cc(C(F)(F)F)c2)C(=O)OC)CC1CC (stereo not drawn),inactive,,inactive
O=C(Nc1ccc(Cl)cc1)Nc1cccc(-c2cccc(N3CCCC3)n2)c1,inactive,,6.74 µM (active)
